About 2,000 (36%) of roughly 5,500 compounds were called active. Roughly 18% stayed inconclusive and do not appear here. Some of the results follow. Values without a mark were called inactive. No stated cut-off is given here; in the data, active means normalized growth mostly below about 0.91 (no sharp cut-off); inconclusive means no clear call, values can overlap the other calls; inactive means mostly above about 0.92.
Assay: chemical genetic growth profiling, strain panel (AID 1159580);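 further: tested at 20 µM; growth read once vehicle control cultures reached saturation at 30 °C; 1 = growth at the plate median or of vehicle wells; lower values mean less growth of the strain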
Details: growth OD

CC(C)N(C(=O)CCl)c1ccccc1
normalized growth (S. cerevisiae deletion strains, locus YJR043C, strain POL32, hits give low values): 1.03 | normalized growth (S. cerevisiae deletion strains, locus YJR075W, strain HOC1, hits give low values): 1.04 | normalized growth (S. cerevisiae deletion strains, locus YKL009W, strain mrt4, hits give low values): 1.02 | normalized growth (S. cerevisiae deletion strains, locus YKL068W, hits give low values): 1.04 | normalized growth (S. cerevisiae deletion strains, locus YKL085W, strain MDH1 (second series), hits give low values): 1.03 | normalized growth (S. cerevisiae deletion strains, locus YKL085W, strain MDH1, hits give low values): 1.03 | normalized growth (S. cerevisiae deletion strains, locus YKL160W, strain elf1, hits give low values): 0.974 | normalized growth (S. cerevisiae deletion strains, locus YKL190W, strain CNB1, hits give low values): 1.03 | normalized growth (S. cerevisiae deletion strains, locus YKR001C, strain vps1, hits give low values): 1.07 | normalized growth (S. cerevisiae deletion strains, locus YKR026C, strain gcn3, hits give low values): 1.01 | normalized growth (S. cerevisiae deletion strains, locus YKR091W, strain srl3, hits give low values): 1.01 | normalized growth (S. cerevisiae deletion strains, locus YLL001W, strain dnm1, hits give low values): 0.992 | normalized growth (S. cerevisiae deletion strains, locus YLL026W, hits give low values): 1.01 | normalized growth (S. cerevisiae deletion strains, locus YLL041C, strain sdh2, hits give low values): 1.02 | normalized growth (S. cerevisiae deletion strains, locus YLR027C, strain aat2, hits give low values): 1.01 | normalized growth (S. cerevisiae deletion strains, locus YLR039C, strain RIC1, hits give low values): 1.2 | normalized growth (S. cerevisiae deletion strains, locus YLR058C, strain SHM2, hits give low values): 1.03 | normalized growth (S. cerevisiae deletion strains, locus YLR102C, strain apc9, hits give low values): 1 | normalized growth (S. cerevisiae deletion strains, locus YLR221C, strain rsa3, hits give low values): 1 | normalized growth (S. cerevisiae deletion strains, locus YLR258W, strain gsy2, hits give low values): 0.978 | normalized growth (S. cerevisiae deletion strains, locus YLR262C, strain YPT6 (second series), hits give low values): 1.14 | normalized growth (S. cerevisiae deletion strains, locus YLR262C, strain YPT6, hits give low values): 1.21 | normalized growth (S. cerevisiae deletion strains, locus YLR268W, strain sec22, hits give low values): 1.02 | normalized growth (S. cerevisiae deletion strains, locus YLR320W, strain mms22, hits give low values): 0.97 | normalized growth (S. cerevisiae deletion strains, locus YLR330W, strain CHS5, hits give low values): 1.02 | normalized growth (S. cerevisiae deletion strains, locus YLR342W, strain FKS1 (second series), hits give low values): 0.989 | normalized growth (S. cerevisiae deletion strains, locus YLR342W, strain FKS1, hits give low values): 1.03 | normalized growth (S. cerevisiae deletion strains, locus YLR357W, strain rsc2, hits give low values): 1.18 [resistant] (active) | normalized growth (S. cerevisiae deletion strains, locus YLR370C, strain arc18, hits give low values): 1.03 | normalized growth (S. cerevisiae deletion strains, locus YLR371W, strain rom2, hits give low values): 1.01 | normalized growth (S. cerevisiae deletion strains, locus YLR384C, strain iki3, hits give low values): 1.01 | normalized growth (S. cerevisiae deletion strains, locus YLR418C, strain cdc73, hits give low values): 0.798 (active) | normalized growth (S. cerevisiae deletion strains, locus YML016C, strain PPZ1, hits give low values): 0.996 | normalized growth (S. cerevisiae deletion strains, locus YML032C, strain rad52, hits give low values): 1.01 | normalized growth (S. cerevisiae deletion strains, locus YML120C, strain ndi1, hits give low values): 0.986 | normalized growth (S. cerevisiae deletion strains, locus YML124C, strain tub3, hits give low values): 1.02 | normalized growth (S. cerevisiae deletion strains, locus YMR058W, strain fet3, hits give low values): 1 | normalized growth (S. cerevisiae deletion strains, locus YMR078C, strain ctf18, hits give low values): 1.01 | normalized growth (S. cerevisiae deletion strains, locus YMR125W, strain sto1, hits give low values): 1.16 [resistant] (active) | normalized growth (S. cerevisiae deletion strains, locus YMR129W, hits give low values): 1.01 | normalized growth (S. cerevisiae deletion strains, locus YMR205C, strain PFK2, hits give low values): 0.919 | normalized growth (S. cerevisiae deletion strains, locus YMR223W, strain ubp8, hits give low values): 1.02 | normalized growth (S. cerevisiae deletion strains, locus YMR231W, strain pep5, hits give low values): 0.992 | normalized growth (S. cerevisiae deletion strains, locus YMR263W, strain SAP30, hits give low values): 1.04 | normalized growth (S. cerevisiae deletion strains, locus YMR307W, strain GAS1, hits give low values): 0.99 | normalized growth (S. cerevisiae deletion strains, locus YNL067W, strain RPL9B, hits give low values): 1.04 | normalized growth (S. cerevisiae deletion strains, locus YNL071W, strain lat1, hits give low values): 0.922 | normalized growth (S. cerevisiae deletion strains, locus YNL128W, strain TEP1, hits give low values): 1.03 | normalized growth (S. cerevisiae deletion strains, locus YNL153C, strain GIM3, hits give low values): 1.03 | normalized growth (S. cerevisiae deletion strains, locus YNL209W, strain ssb2, hits give low values): 1.01 | normalized growth (S. cerevisiae deletion strains, locus YNL233W, strain BNI4, hits give low values): 1.03 | normalized growth (S. cerevisiae deletion strains, locus YNL248C, strain rpa49, hits give low values): 0.992 | normalized growth (S. cerevisiae deletion strains, locus YNL250W, strain rad50, hits give low values): 1.03 | normalized growth (S. cerevisiae deletion strains, locus YNL271C, strain bni1, hits give low values): 1.02 | normalized growth (S. cerevisiae deletion strains, locus YNL298W, strain CLA4, hits give low values): 1.03 | normalized growth (S. cerevisiae deletion strains, locus YNL307C, strain MCK1, hits give low values): 0.981 | normalized growth (S. cerevisiae deletion strains, locus YNL322C, strain KRE1 (second series), hits give low values): 1.04 | normalized growth (S. cerevisiae deletion strains, locus YNL322C, strain KRE1, hits give low values): 1.04 | normalized growth (S. cerevisiae deletion strains, locus YNR049C, strain mso1, hits give low values): 1.02 | normalized growth (S. cerevisiae deletion strains, locus YNR052C, strain pop2, hits give low values): 1.02 | normalized growth (S. cerevisiae deletion strains, locus YOL006C, strain TOP1, hits give low values): 1 | normalized growth (S. cerevisiae deletion strains, locus YOL012C, strain htz1): 0.89 | normalized growth (S. cerevisiae deletion strains, locus YOL147C, strain pex11, hits give low values): 1 | normalized growth (S. cerevisiae deletion strains, locus YOR001W, strain rrp6, hits give low values): 0.983 | normalized growth (S. cerevisiae deletion strains, locus YOR061W, strain CKA2, hits give low values): 1.03 | normalized growth (S. cerevisiae deletion strains, locus YOR069W, strain VPS5, hits give low values): 1.01 | normalized growth (S. cerevisiae deletion strains, locus YOR070C, strain gyp1, hits give low values): 1.01 | normalized growth (S. cerevisiae deletion strains, locus YOR080W, strain dia2, hits give low values): 1.03 | normalized growth (S. cerevisiae deletion strains, locus YOR083W, strain WHI5, hits give low values): 0.976 | normalized growth (S. cerevisiae deletion strains, locus YOR106W, strain vam3, hits give low values): 0.958 | normalized growth (S. cerevisiae deletion strains, locus YOR136W, strain idh2, hits give low values): 1 | normalized growth (S. cerevisiae deletion strains, locus YOR144C, strain elg1, hits give low values): 1.02 | normalized growth (S. cerevisiae deletion strains, locus YOR184W, strain ser1, hits give low values): 1 | normalized growth (S. cerevisiae deletion strains, locus YOR265W, strain rbl2, hits give low values): 1.04 | normalized growth (S. cerevisiae deletion strains, locus YOR270C, strain vph1, hits give low values): 0.865 | normalized growth (S. cerevisiae deletion strains, locus YOR290C, strain snf2, hits give low values): 0.928 | normalized growth (S. cerevisiae deletion strains, locus YOR316C, strain cot1, hits give low values): 1.01 | normalized growth (S. cerevisiae deletion strains, locus YPL051W, strain arl3, hits give low values): 0.987 | normalized growth (S. cerevisiae deletion strains, locus YPL055C, strain LGE1, hits give low values): 1.03 | normalized growth (S. cerevisiae deletion strains, locus YPL078C, strain atp4, hits give low values): 0.973 | normalized growth (S. cerevisiae deletion strains, locus YPL106C, strain sse1, hits give low values): 1.14 | normalized growth (S. cerevisiae deletion strains, locus YPL240C, strain hsp82, hits give low values): 1 | normalized growth (S. cerevisiae deletion strains, locus YPL241C, strain CIN2, hits give low values): 1.02 | normalized growth (S. cerevisiae deletion strains, locus YPR119W, strain clb2, hits give low values): 1.01 | normalized growth (S. cerevisiae deletion strains, locus YPR141C, strain kar3, hits give low values): 1.03 | normalized growth (S. cerevisiae deletion strains, locus YPR163C, strain tif3, hits give low values): 1.03 | normalized growth (S. cerevisiae deletion strains, locus YPR167C, strain met16, hits give low values): 1.02 | normalized growth (S. cerevisiae deletion strains, strain wtn01, hits give low values): 1.02 | normalized growth (S. cerevisiae strains, strain wild type, hits give low values): 1.03

From PubChem BioAssay AID1159580 (chemical genetic matrix, 2015)
